# Compound activity from PubChem.
# Rows were chosen to be rich in hits. Some 3.9% of all compounds tested hit in one or more screens of this group.
# Mtb FBA inh: Mtb FBA enzyme inhibitors, primary screen, biochemical, fluorescence, strain H37Rv; purified M. tuberculosis FBA, fluorescence read-out; inhibition, % at 1 µM; 360,000 compounds, 2.3% hits; AID 588726, 2011; in the data active = inhibition above about 27%;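 note: 0% = vehicle and 100% = reference inhibitor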
# Target sequence (P9WQA3 whole entry, looked up): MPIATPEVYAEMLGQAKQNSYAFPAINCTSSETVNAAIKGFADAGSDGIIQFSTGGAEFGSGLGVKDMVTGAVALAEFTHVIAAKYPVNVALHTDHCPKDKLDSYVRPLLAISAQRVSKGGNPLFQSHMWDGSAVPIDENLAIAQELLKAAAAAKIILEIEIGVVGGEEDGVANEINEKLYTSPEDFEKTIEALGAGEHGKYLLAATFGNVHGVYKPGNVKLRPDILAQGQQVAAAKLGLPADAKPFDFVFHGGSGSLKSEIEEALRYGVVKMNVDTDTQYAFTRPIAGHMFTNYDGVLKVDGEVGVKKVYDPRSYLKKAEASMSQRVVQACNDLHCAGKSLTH
# GDH-TPI counter: GDH-TPI coupling enzyme inhibitors, primary screen, artefact control for M. tuberculosis FBA inhibitor project, biochemical, absorbance, full deck | AID 588335, 2011 | inhibition, % at 4.8 µM | 360,000 compounds, 1.2% hits | GDH-TPI coupled enzyme counterscreen, NADH absorbance;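 note: 0% = DMSO wells and 100% = wells lacking the enzyme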
# BH1578 lux ind: inducers of Vibrio cholerae quorum light production without autoinducers, primary screen, BH1578 luxS cqsA deficient, single point. 350,000 compounds, 0.16% hits. V. cholerae BH1578 lux reporter, luminescence, 6 h. AID 588436, 2011. activation, % at 18.7 µM; in the data active = activation mostly above about 9.7%, no sharp cut-off
# CCHFV vOTU inh: CCHFV vOTU protease inhibitors, primary screen, biochemical, Pep-AMC substrate, fluorescence; 370,000 compounds, 0.55% hits; Crimean-Congo hemorrhagic fever virus L polyprotein viral ovarian tumor (vOTU) protease …; AID 651958, 2012; inhibition, % at 11.5 µM; note: 0% = vehicle wells with enzyme and 100% = no enzyme wells
# Active calls of the source: *; i = inactive; x = no result shown; + = active, no number. Cut-off read from the data, not from the text of the source, unless noted: active = inhibition above about 30%; inactive = the rest.
SMILES,Mtb FBA inh,GDH-TPI counter,BH1578 lux ind,CCHFV vOTU inh
O=C(NN=Cc1ccccc1OC(F)F)c1ccc(NS(=O)(=O)c2cccs2)cc1,-4,32*,1,11
COc1ccc(C(=O)NNC(=S)NC(=O)c2cccc([N+](=O)[O-])c2)cc1,0,35*,i,1
CCCn1c(SCC(=O)OCC)nc(C(F)(F)F)cc1=O,0,0,0,14
Oc1ccc(N=Cc2ccc(-c3cccs3)s2)cc1,+,35*,0,-311
COc1cc(/C=N/N=C2/NC(=O)C(CC(=O)O)S2)ccc1OCc1cccc(Cl)c1 (centres undefined),-2,25,-1,9
COc1ccc(CCNC(=O)CN(c2cc(OC)ccc2OC)S(=O)(=O)c2ccccc2)cc1,1,8,-6,-3
O=c1c(Cl)c(N/N=C/c2ccc(Br)cc2)cnn1-c1ccccc1,3,56*,-10,4
CCOc1ccc2[nH]c(=O)c(=O)[nH]c2c1,3,35*,i,5
CO[C@H]1/C=C/O[C@@]2(C)Oc3c(C)c(O)c4c(O)c(c(C=NN5CCN(C)CC5)c(O)c4c3C2=O)NC(=O)/C(C)=C\C=C\[C@H](C)[C@H](O)[C@@H](C)[C@@H](O)[C@@H](C)[C@H](OC(C)=O)[C@@H]1C,-7,13,i,17
Cc1ccc(-c2c(NC(=O)c3ccco3)oc3ccccc3c2=O)cc1,2,27,i,25
COc1ccc(CCNCC(O)COc2ccc(OC)cc2C(C)(C)C)cc1 (centres undefined),8,4,i,9
N#CC(C(=O)Nc1ccc(Cl)c(Cl)c1)=C1Nc2ccccc2N1,7,32*,-1,7
Cc1cc(C)nc(NS(=O)(=O)c2ccc(N/C=C/C(=O)c3ccc(Cl)cc3)cc2)n1,1,32*,0,3
Cc1cc(C(=O)N/N=C/c2ccc([N+](=O)[O-])cc2)c2ccccc2n1,-5,51*,-1,3
COC1(OC)N=C(N)C2(C#N)C(c3cccc(Oc4ccccc4)c3)C12C#N (centres undefined),-4,1,i,-14
CN(C)Cc1c(O)ccc2c(-c3ccccc3)cc(=O)oc12,10,3,i,-8
COc1ccc(-c2c(NC(C)=O)n(C)c3ccccc3c2=O)cc1,26,36*,1,-15
COC(=O)c1ccc(-c2sc3nc(N4CCOCC4)c4c(c3c2N)CCCC4)o1,x,x,x,10
O=C(CNc1ccccc1)N/N=C/c1ccc2c(c1)OCO2,-2,11,i,-6
COC(=O)Cc1c(C)c2ccc(OC(C)C)cc2oc1=O,+,30,i,-96
COc1ccc2cc3cc(C(=O)NCc4cccs4)oc3nc2c1,+,31*,i,-170
c1ccc(CN2c3ccccc3-c3nc4ccccc4n3C2c2ccccn2)cc1 (centres undefined),121*,5,0,-64
CCCCNc1c(-c2ccc(SC3CCCCC3)cc2)nc2ccccn12,50*,20,-1,-24
NC1CCN(c2c(F)cc3c(=O)c(C(=O)O)cn(C4CC4)c3c2Cl)C1 (centres undefined),3,34*,-8,7
CCNc1ccc([N+](=O)[O-])cc1,-11,16,0,-1
SMILES,Mtb FBA inh,GDH-TPI counter,BH1578 lux ind,CCHFV vOTU inh
CC1(C)CC(N2CCN(Cc3ccccc3)CC2)=CC(=[N+]2CCCCC2)C1,0,64*,0,9
O=C(N/N=C/c1ccc(O)c([N+](=O)[O-])c1)C(O)(c1ccccc1)c1ccccc1,-4,35*,-1,14
CSCCC(NC(=O)COc1ccccc1)C(=O)N(C)Cc1cccc(F)c1 (centres undefined),0,6,i,-1
CCc1ccc(NC(=O)COn2nnc3ccc(S(=O)(=O)N(C)C)cc32)cc1,0,6,i,7
COc1ccc2[nH]c3c(c2c1)CCC/C3=N\N,5,7,-1,11
COc1ccc(Cl)cc1S(=O)(=O)N1CCN=C1c1ccccc1,5,3,i,-5
COC(=O)N/N=C/c1cc(N=Nc2ccccc2Cl)ccc1O,-12,10,-1,-4
COc1ccc(N=C(C)C2=C(O)c3ccccc3C2=O)cc1,2,36*,0,-15
COCCn1c(N)c(S(=O)(=O)c2cccs2)c2nc3ccccc3nc21,+,26,-4,-152
Cc1ccsc1/C=N/Nc1nc2ccccc2[nH]1,5,32*,-1,18
COc1ccc(NC(=O)c2sc3nc(-c4cccnc4)ccc3c2N)cc1,-1,39*,-1,-7
